Screens (PubChem)
HTT aggregate: mutant huntingtin aggregation inhibition; PC12 HttQ103-GFP aggregates, Acumen cytometry, 40 h; Potency, µM (top dose mostly 46.1 µM), for the others: at the top dose activity change, negative = inhibition, usual class: inhibitors; hit rate 1.1% among 220,000; AID 1688; also: potency is read from the fitted curve at half-maximal effect; % is scaled to controls: 0 for no effect and ±100 for the full control effect; nearly all actives have a fitted effect of over 60% in size
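Steps: seed 1500 PC12 HTTQ103-GFP cells/well; add tebufenozide, 100 nM final; add compound titration; add ATPLite reagent; quantify GFP aggregates by laser scanning cytometry.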
HTT cytoprotect: cytoprotection in Huntington HTT-Q103 PC12 cell model | hit rate 0.14% among 230,000 | PC12 HTT-Q103 induced, cytoprotection, ATP luminescence, 40 h | Potency, µM (titrated, usually from 56.4 µM), for inactives: cytoprotection (ATP increase), hits mostly activators; also: potency is read from the fitted curve at half-maximal effect; % of control where 0% means no effect; nearly all actives have a fitted effect of over 45% in size
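PC12 cells stably carrying ecdysone-inducible Htt exon 1 (Q103)–GFP were induced with 100 nM tebufenozide (final) alongside library compounds in a dose series. Cytoprotection was scored as retained ATP by ATPlite luminescence.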
PNC inhibitor: perinucleolar compartment assembly inhibition. PC3M PTB-GFP, PNC prevalence imaging, 16 h; stronger effect = lower value. activity change (PNC), negative = inhibition, % at 10 µM. hit rate 3.1% among 140,000;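 active = readout at or below -70, meaning at least 70% loss of cells showing the perinucleolar compartment, a nuclear body marking cancer cells; inconclusive = readout between -30 and a set limit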;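 also: plate controls were DMSO wells for no effect and camptothecin positive control wells for full effect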
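PC3M cells stably expressing PTB-GFP, 750–1000 cells/well, treated 16 h at 37 °C with compound (23 nl of library stock), in duplicate. After paraformaldehyde fixation and Hoechst stain, imaged at 20x; PNC prevalence scored by image analysis.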
An asterisk follows results filed as active; [ ] = dose if it differs, or a comment. Shown is part of a subset that was picked to be rich in hits. Unless noted, calls follow the shape of the dose curve; as a rule, active = well fitted curve in the direction sought with a large enough effect; inconclusive = small, poorly fitted or top-dose-only effect, or another doubt; inactive = no such curve, though single readings can be large; an effect the other way counts as inactive or inconclusive.

For COc1cc(C)nc(N2CCCC(C(=O)Nc3cc(Cl)ccc3OC)C2)n1 (configuration not stated) the results were HTT aggregate -21.7%, HTT cytoprotect -19.5% and PNC inhibitor 70.9.
For Cc1nc2ccccc2n1-c1nc(-c2ccco2)cc(C(F)(F)F)n1 the results were HTT aggregate 3.16µM*, HTT cytoprotect -87.5% and PNC inhibitor 17.1.
`CC(=O)OCC(=O)Nc1ccc([N+](=O)[O-])cc1Cl` gave HTT aggregate -9.8% and HTT cytoprotect -27.2%.
`COc1ccc(CN(Cc2cccn2C)S(=O)(=O)c2ccccc2)cc1` gave HTT aggregate -22.2%[9.22 µM] and HTT cytoprotect -20.0%[10 µM].
`CCOC(=O)COC(=O)c1ccc(Oc2cc(C)nc(SC)n2)cc1` gave HTT aggregate -7.7%, HTT cytoprotect -13.4%[1.9 µM] and PNC inhibitor 31.4.
For CCCCN1C(=O)CC(C(=O)O)C1c1ccc(OC)cc1 (configuration not stated) the results were HTT aggregate 3.2%, HTT cytoprotect inconclusive and PNC inhibitor 5.1.
`NCCCCCc1cnc[nH]1` gave HTT cytoprotect 0.794µM*.
O=C(c1cccc(Br)c1)c1conc1C(=O)c1ccco1 was read as HTT aggregate -8.2% and PNC inhibitor -113.8*.
`CC(OC(=O)C1=COCCO1)C(=O)Nc1cccc(S(=O)(=O)N2CCOCC2)c1` (configuration not stated) gave HTT aggregate 11.3%[9.22 µM] and HTT cytoprotect 17.6%[10 µM].
Screening O=C(/C=C/c1ccco1)Nc1cccnc1Cl returned HTT aggregate -11.6%[9.22 µM] and HTT cytoprotect -16.9%[10 µM].
CN(CP(=O)(O)C(O)c1ccccc1)S(C)(=O)=O (configuration not stated) was read as HTT aggregate 20.4%, HTT cytoprotect 13.8% and PNC inhibitor -26.7.
`COc1ccc(-n2c(O)c(Cc3ccccc3)c(=O)n3nc(-c4ccccc4)c(=O)cc23)cc1` gave HTT aggregate -13.4%, HTT cytoprotect 2.7%[10 µM] and PNC inhibitor -27.9.
For C=CC[n+]1c(-c2ccccc2)csc1NC(C)(C)C the results were HTT aggregate -10.1% and HTT cytoprotect 17.9%[10 µM].
Screening CCCN1C2=NCCN2c2ccccc21 returned HTT aggregate 9.5%[9.22 µM], HTT cytoprotect 12.5%[10 µM] and PNC inhibitor 28.6.
`CCc1nnc(NC(=O)CSc2nnc(Cc3cccn3C)n2CCOC)s1` gave HTT aggregate 9.2%, HTT cytoprotect -4.6% and PNC inhibitor 7.0.
For Cc1ccccc1Oc1nnc(-c2cccs2)c2ccccc12 the results were HTT aggregate 3.55µM*, HTT cytoprotect 11.8%[10 µM] and PNC inhibitor 87.4.
`CCN1CCN(C(=O)N[C@@H](C(=O)N[C@@H]2C(=O)N3[C@@H]2SC(C)(C)[C@@H]3C(=O)O)c2ccccc2)C(=O)C1=O` gave HTT aggregate -4.7% and PNC inhibitor -3.6.
Screening COc1ccc(CCNc2nc3ccccc3n3nnnc23)cc1OC returned HTT aggregate 9.9%, HTT cytoprotect 13.9% and PNC inhibitor 1.7.
CCN1/C(=C/c2cc[n+](C)cc2)C=Cc2cc(C)ccc21 was read as HTT aggregate 8.91µM*, HTT cytoprotect -58.6%[10 µM] and PNC inhibitor inconclusive.
For CCCCNC(=O)Nc1cc(C(=O)OC)ccc1C the results were HTT aggregate 19.1%, HTT cytoprotect -3.3% and PNC inhibitor 20.1.
For Cc1ccc(NC2Nc3cc(C)nn3S2)c(C)c1 (configuration not stated) the results were HTT aggregate -15.1% and HTT cytoprotect -16.4%.
Cn1c(SCC(=O)N2CCN(c3ccccc3)CC2)nnc1-c1ccccc1 was read as HTT aggregate 4.9%, HTT cytoprotect 4.7% and PNC inhibitor 15.0.
For CNC(=O)NC(=O)COC(=O)c1ccc(-n2c(C)ccc2C)cc1 the results were HTT aggregate inconclusive, HTT cytoprotect 3.7%[10 µM] and PNC inhibitor -115.2*.
`CCN(CC)S(=O)(=O)c1cccc(NC(=O)COC(=O)CCC(=O)c2ccc(F)cc2)c1` gave HTT aggregate 1.9% and PNC inhibitor -82.1*.
`CC(C)(C)c1ccc(C(=O)c2c[nH]c(C(=O)NCc3cccnc3)c2)cc1` gave HTT aggregate -15.1%, HTT cytoprotect 6.7%[10 µM] and PNC inhibitor 31.6.
Screening Cc1nc2ccccc2c(=O)n1NC(=O)c1ccco1 returned HTT aggregate -2.8%, HTT cytoprotect -15.0%[10 µM] and PNC inhibitor 298.7.
Screening Cn1c2c(c(=O)n(C)c1=O)C(NS(=O)(=O)c1ccccc1)(C(F)(F)F)C(=O)N2 (configuration not stated) returned HTT aggregate 11.4%, HTT cytoprotect 3.55µM* and PNC inhibitor 15.4.
Cc1cc(SC(C)C(=O)Nc2ncc(Cl)cc2Cl)nc2ccccc12 (configuration not stated) was read as HTT aggregate -21.5%, HTT cytoprotect -6.5%[10 µM] and PNC inhibitor -92.0*.
